Screening results: PubChem, several laboratories
An excerpt weighted towards active compounds, which were near 27% of everything screened.
CYP2C19 inh: inhibitors of human CYP2C19; P33261; CYP2C19 Supersomes, luciferin-H EGE luminescence, 30 min; inhibition, % at 5 µM; actives 21% (n = 96,000); AID 778;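 active means CYP2C19 inhibition above a set limit at 5 µM in the primary screen, cut at about 50% in these data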
sEH inhibitor: inhibitors of human soluble epoxide hydrolase; recombinant human sEH enzymatic activity assay; inhibition, % at 2 µM; actives 0.34% (n = 91,000); AID 707; in the data active means inhibition above about 80%
Target sequence (P34913 whole entry, looked up): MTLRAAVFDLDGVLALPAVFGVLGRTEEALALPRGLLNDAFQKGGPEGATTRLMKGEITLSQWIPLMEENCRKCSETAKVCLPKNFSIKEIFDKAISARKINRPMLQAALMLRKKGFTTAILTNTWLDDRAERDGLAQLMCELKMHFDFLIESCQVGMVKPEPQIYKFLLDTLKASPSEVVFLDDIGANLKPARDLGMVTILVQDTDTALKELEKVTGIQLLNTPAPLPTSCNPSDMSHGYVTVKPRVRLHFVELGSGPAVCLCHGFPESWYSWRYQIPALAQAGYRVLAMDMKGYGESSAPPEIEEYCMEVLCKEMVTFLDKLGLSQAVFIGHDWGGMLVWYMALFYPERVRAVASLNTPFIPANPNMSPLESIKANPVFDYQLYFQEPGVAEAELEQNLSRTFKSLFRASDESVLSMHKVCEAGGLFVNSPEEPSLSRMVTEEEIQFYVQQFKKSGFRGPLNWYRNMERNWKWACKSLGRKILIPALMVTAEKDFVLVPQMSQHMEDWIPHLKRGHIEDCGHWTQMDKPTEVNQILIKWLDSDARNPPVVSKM
sEH act: activators of human soluble epoxide hydrolase. P34913. purified human sEH enzymatic activity, activator screen. activation, % at 2 µM. actives 0.04% (n = 91,000); in the data active means activation above about 37%
CYP2C19 activ: increases human CYP2C19 enzyme activity | recombinant CYP2C19, luciferin-H EGE luminescence; stronger effect = higher value; 0 = fully inhibited enzyme, 1 = untreated enzyme | P33261 | AID 1025 | 96,000 tested, under 10 active | activation factor at 5 µM;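 active means activation factor of at least 2 at 5 µM in the primary screen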
CYP2C9 activ: increases human cytochrome P450 2C9 activity; P11712; recombinant CYP2C9, luciferin-H conversion, luminescence; stronger effect = higher value; factor 1 = untreated enzyme, 0 = blocked; activation factor at 5 µM; actives 1.4% (n = 96,000); AID 1024;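 active means activation factor of 2 or more for CYP2C9 at a 5 µM dose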
CYP2C9 inhib: inhibitors of human CYP2C9 | P11712 | CYP2C9 Supersomes, luciferin-H conversion, luminescence | inhibition, % at 5 µM | actives 20% (n = 96,000) | AID 777;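 active means blocking of liver enzyme CYP2C9 beyond about 50% at 5 µM, limit read from the data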
Numbers stand for hits; n = inactive; x = not tested or not shown.

SMILES	CYP2C19 inh	sEH inhibitor	sEH act	CYP2C19 activ	CYP2C9 activ	CYP2C9 inhib
CCOC(=O)Cn1c(=O)oc2cc(S(=O)(=O)N3CCc4ccccc43)ccc21	66.8	n	n	n	n	74.1
CCCn1c(=O)c2c(c3ccccc31)OC(C)C(=O)N2 (stereo unspecified)	n	x	x	n	n	n
O=C(OC1CSc2nc3ccccc3n2C1)c1ccco1 (stereo unspecified)	n	x	x	n	n	n
Cc1cc(OCC(F)(F)C(F)(F)C(F)(F)C(F)(F)C(F)(F)C(F)F)nc(N)n1	64	n	n	n	n	57
COc1ccc(CCNc2ncnc3[nH]ncc23)cc1OC	n	n	n	n	n	n
CC1CCCCN1C(=O)NC12CC3CC(CC(C3)C1)C2 (stereo unspecified)	n	87	n	n	n	n
CCC(C)[C@H](NC(=O)NCc1ccccc1Cl)C(=O)OC (stereo partly specified)	n	95	n	n	n	n
CC1(C)Cc2ccccc2-c2nnc(SCc3ccccc3)n21	x	n	n	x	x	x
COc1ccc(C2CC(=O)Nc3ccccc3S2(=O)=O)cc1OC (stereo unspecified)	n	x	x	n	n	n
Cc1nn(Cc2ccccc2Cl)c2sc(C(=O)NCCCn3ccnc3)cc12	90	n	n	n	n	100
COC(=O)c1cc(NC(=O)CN2C(=O)CSC2=O)ccc1Cl	n	n	n	n	n	69
COCCn1c(CNc2ccc(F)cc2)nnc1SCC(=O)Nc1ccc(OC)cc1OC	n	n	n	n	n	n
Cn1c2c(c(=O)n(C)c1=O)CN(CC1CCCO1)CN2 (stereo unspecified)	n	n	n	n	n	n
CN(C)c1ccc(CNc2ccc3c(c2)ncn3C)cc1	70	n	n	n	n	n
CS(=O)(=O)c1ccc2nc(NC(=O)CCC(=O)c3cccs3)sc2c1	n	n	n	n	n	n
COC(=O)c1c(NC(=O)CN2CCOCC2)sc2c1CCC(C)C2 (stereo unspecified)	n	n	n	n	n	n
Cc1occc1C(=O)Nc1ccc(Br)cc1F	50	n	n	n	n	n
O=C(CSc1nnnn1-c1ccc(Cl)cc1)N1CCc2ccccc2C1	74.1	n	n	n	n	n
CCOC(=O)C1CN(S(=O)(=O)c2ccc(C)cc2)C1	n	n	n	n	n	n
CCOc1ccccc1NC(=O)CN(c1cc(C)cc(C)c1)S(=O)(=O)c1c(C)noc1C	n	n	n	n	n	n
CCc1ccc(NC(=O)N(Cc2ccco2)C(C)c2cccs2)cc1 (stereo unspecified)	n	n	n	n	n	n
CC(Sc1ccc(Cl)cc1)C(=O)Nc1ccccc1C(=O)N1CCOCC1 (stereo unspecified)	n	n	n	n	n	n
O=C1C(=O)c2c(C(=O)c3ccccc3)coc2-c2ccccc21	82	n	n	n	n	95
c1ccc(Nc2nc(-c3cccnc3)cs2)nc1	n	x	x	n	n	n
CCC(C)(C)n1nnnc1C(c1cc2ccc(OC)cc2[nH]c1=O)N1CCc2ccccc21 (stereo unspecified)	54	n	n	n	n	98
SMILES	CYP2C19 inh	sEH inhibitor	sEH act	CYP2C19 activ	CYP2C9 activ	CYP2C9 inhib
Cc1c(C(=O)Nc2ccc(C(=O)O)cc2)cnn1C	n	n	n	n	n	n
N#Cc1nc(COc2ccc(F)cc2)oc1N1CCC(Cc2ccccc2)CC1	n	n	n	n	n	70
CC(C)CC(=O)Nc1ccccc1N1CCOCC1	n	n	n	n	n	n
COC(=O)c1cc(Br)c(=O)n(-c2ccc(OC)cc2)c1	55	n	n	n	n	n
COc1ccc(OC)c(N(CC(N)=O)S(=O)(=O)c2ccc(OC)c(OC)c2)c1	78	n	n	n	n	n
CC(C)OC(=O)c1nnn(-c2nonc2N)c1CN1CCc2ccccc2C1	n	n	n	n	n	68
CCOC(=O)Cn1c(C)cc(=O)c2ccccc21	n	x	x	n	n	n
CCn1cc(C(=O)NCc2cccnc2)c(=O)c2cc(F)c(N3CCN(C(=O)c4ccco4)CC3)cc21	n	n	n	n	n	68.0
COc1ccc2nc(NC(=O)CSc3nnnn3C3CCCCC3)sc2c1	n	n	n	n	n	n
CCn1nc(C)c(NS(=O)(=O)c2ccc(C)cc2)c1C	x	n	n	x	x	x
COc1cc(-c2nnc(SCC(=O)Nc3cc(C)on3)n2C)cc(OC)c1O	n	n	n	n	n	n
CCC(=O)NCCc1c[nH]c2ccccc12	n	n	n	n	n	n
CC(=O)c1cccc(NC(=O)N2CCC(c3nnc(SCC(N)=O)n3C)CC2)c1	n	n	n	n	n	n
O=C(CCn1c(=O)oc2ccccc21)NCCCN1CCCC1=O	n	x	x	n	n	n
O=C(NC1CCCCC1)C(c1ccc2ncccc2c1)N(Cc1ccc2c(c1)OCO2)C(=O)c1cccs1 (stereo unspecified)	n	n	n	n	n	54
CCOC(=O)N1CCN(Cc2nc(N)nc(Nc3ccc(Oc4ccccc4)cc3)n2)CC1	n	n	n	n	n	81
COc1ccc(NC(=O)c2ccccc2NC(=O)COc2ccccc2)cc1	n	n	n	n	n	52
CCOC(=O)N1CCC(NC(=O)CSCc2nc(-c3cccc(OC)c3)oc2C)CC1	56.8	n	n	n	n	66.8
CN(Cc1ccncc1)C1CC(=O)N(c2ccc(Cl)cc2)C1=O (stereo unspecified)	98.6	n	n	n	n	93.5
Cc1cc(C)nc(SCc2nnc(SCC(=O)Nc3ccccc3C)n2Cc2ccco2)n1	62.5	x	x	n	n	69.8
O=C(CSc1nnc2c(Cl)cc(Cl)cn12)N1CCOCC1	n	n	n	n	n	n
Cn1c(SCc2ccc(C#N)cc2)nnc1-c1ccccc1	n	n	n	n	n	n
CC(=O)c1ccc(S(=O)c2ccccc2)cc1 (stereo unspecified)	n	n	n	n	n	n
O=[N+]([O-])c1cc(C(F)(F)F)ccc1NCCNC(=S)Nc1ccc(Cl)cc1	n	n	n	n	n	68
Cc1cc(C(C)c2ccccc2)c(O)c(CN2CCOCC2)c1C (stereo unspecified)	n	n	n	n	n	n
SMILES	CYP2C19 inh	sEH inhibitor	sEH act	CYP2C19 activ	CYP2C9 activ	CYP2C9 inhib
Cn1cc([N+](=O)[O-])c(C(=O)Nc2cc(Oc3cccnc3)cc([N+](=O)[O-])c2)n1	72	n	n	n	n	78
O=C(NC1CCCCC1)N(Cc1cc2cc3c(cc2[nH]c1=O)OCCO3)C1CCCCC1	n	n	n	n	n	75
CSc1ccccc1-c1nnc(-c2ccc(C)cc2)o1	n	n	n	n	n	n
Cc1n[nH]c(C)c1S(=O)(=O)N1CCCCCC1	n	n	n	n	n	n
CCOC(=O)N1CCN(C(=O)c2ccc3c(c2)sc2nc(-c4ccc(OC)cc4)cn23)CC1	n	n	n	n	n	n
COc1cc(C(=O)Oc2ccccc2/C=N/NC(=O)c2ccc(C)cc2)cc(OC)c1OC	n	n	n	n	n	59
Cc1cc(=O)[nH]c(SCc2nc3ccccc3n2Cc2ccccc2)n1	n	n	n	n	n	n
COc1ccc(-c2noc(-c3ccccc3-c3ccccc3)n2)cc1	n	n	n	n	n	n
Cc1ccc(N(C(=O)Cn2nnc3ccccc32)C(C(=O)NCc2ccco2)c2cccnc2)cc1 (stereo unspecified)	65	n	n	n	n	n
